Reference: PubChem BioAssay AID1240 (Sanford-Burnham Center for Chemical Genomics, 2008)
Hit rate of the full screen: of about 50,000 compounds, about 800 (1.6%) showed an effect of 50% or more. What follows is part of a selection rich in strong results, with near analogues and random picks from the rest.

target: Bcl-2-like protein 10 (Homo sapiens) (UniProt Q9HD36); experiment: Phenotype converters, Bcl-B/TR3 peptide binding displacement, primary biochemical FP (AID 1240); details: GST-Bcl-B / FITC-TR3 peptide fluorescence polarization; stronger effect = higher value; compound at 3.75 mg/L;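 further: 0% = Bcl-B with tracer peptide and DMSO and 100% = tracer peptide lacking Bcl-B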
Sequence (Q9HD36 whole entry, looked up): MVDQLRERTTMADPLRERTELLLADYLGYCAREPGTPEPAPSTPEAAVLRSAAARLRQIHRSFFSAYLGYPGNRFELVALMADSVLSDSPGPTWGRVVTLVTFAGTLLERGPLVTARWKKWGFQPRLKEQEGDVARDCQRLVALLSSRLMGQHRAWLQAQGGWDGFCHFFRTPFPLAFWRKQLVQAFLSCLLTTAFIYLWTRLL

Compound | displacement [%]
CN(C)/C=C/C=C1C(=O)OC(C)(C)OC1=O | 0.3
Cc1ccccc1N1C(=O)c2cccc3c(N4CCCCC4)ccc(c23)C1=O | 15.9
CCOC(=O)c1c(NC(=O)c2ccc(Cl)cc2Cl)sc(C)c1C | 6.1
O=C(COc1ccc([N+](=O)[O-])cc1)Nc1cc(C(F)(F)F)cc(C(F)(F)F)c1 | -2.6
O=c1[nH]c(=O)n(-c2ccccc2Cl)c(O)c1C=Nc1ccc(Cl)cc1 | 18.6
CCOC(=O)C1=C(C)N=c2s/c(=C\c3ccc(OCC)cc3)c(=O)n2C1c1ccccc1 (stereo not given) | -1
Cc1ccc2[nH]c(C)c(CN(C)Cc3ccccc3)c(=O)c2c1 | -15.8
O=C(/C=C\Nc1ccc([N+](=O)[O-])cc1Br)c1ccc2c(c1)OCO2 | 3
CCOC(=O)c1c(NC(=O)C2CCCO2)sc(C(=O)N(CC)CC)c1C (stereo not given) | -4
Cc1ccc2nsnc2c1NC(=O)c1ccc(-c2cccc(Cl)c2)o1 | 1.4
COc1ccc(N=C2NC(=O)/C(=C/c3ccc(N(C)C)cc3)S2)cc1 | 84.9
O=C(Nc1ccc(O)c(-c2nc3ccccc3s2)c1)c1ccc2c(c1)OCCO2 | 82.5
COc1ccc(C2C(C(=O)c3cccs3)=C(O)C(=O)N2c2nncs2)cc1 (stereo not given) | 143
O=C(Nc1sc2c(c1C(=O)Nc1ccccn1)CCCCC2)c1ccccc1F | -3
Cc1ccc2nc(-c3ccc(O)cc3)sc2c1 | 12.7
CCOC(=O)C1=C(C)N=c2s/c(=C\c3ccc4c(c3)OCO4)c(=O)n2C1c1ccc(C)cc1 (stereo not given) | -7.1
CCN(CC)c1ccc(/C=N/NS(C)(=O)=O)cc1 | 7.3
Oc1ccccc1N=Cc1c(O)c(I)cc2oc3c(c12)CCCC3 | 130
CCOc1cc(/C=C2\SC(=S)N(C)C2=O)ccc1O | -6.7
C=CCNCCCCOc1ccc(Br)cc1 | 8.5
O=C1NC(=O)N(c2ccccc2)C(=O)/C1=C\c1ccc(-c2ccccc2[N+](=O)[O-])o1 | 2.7
COc1cccc(-n2c(O)c(C(c3ccccn3)c3c(O)n(-c4cccc(OC)c4)c(=O)[nH]c3=O)c(=O)[nH]c2=O)c1 | 67.7
FC(F)(F)c1cc(/C=C/c2ccccc2)no1 | 7.7

Compound | displacement [%]
Cc1c(NC(=O)c2cccs2)cccc1-c1nc2ncccc2o1 | 3.8
COC(=O)c1sc(NC(=O)c2c(-c3c(Cl)cccc3Cl)noc2C)c(C#N)c1C | 3.1
O=C1N=C(N2CCOCC2)S/C1=C/c1ccc(Cl)cc1 | -0.1
Clc1ccc(CN2CCN(/N=C/c3ccc(Br)s3)CC2)cc1 | 14.6
Cc1ccc(-n2c(C)cc(C=C3C(=O)NC(=S)NC3=O)c2C)cc1C | 0.1
Cc1ccc(N2C(=O)NC(=O)/C(=C\c3ccc(-c4ccc(C)c([N+](=O)[O-])c4)o3)C2=O)cc1 | 151
COc1ccc2c(c1OC)C(=O)OC2Nc1ccccc1Br (stereo not given) | -5.8
Cc1ccc(NC(=S)NN2CCN(C)CC2)cc1 | 5.2
CCOC(=O)c1ccc(N/C=C/C(=O)c2ccc(Cl)cc2)cc1 | 59.8
Cc1c(-c2ccc(Cl)cc2)nc2ccccc2c1C(=O)O | -6.5
O=c1c2ccccc2nc(SCc2ccccc2)n1Cc1ccccc1 | -0.7
COc1ccc(/C=C2\N=C(c3cccc(OC)c3)OC2=O)cc1 | -1.7
O=C1c2ccccc2C(=O)C1C1=CC(c2ccccc2)C(c2ccccc2)N=N1 (stereo not given) | -10
Cc1ccc(N2C(=O)NC(=O)/C(=C\c3ccsc3)C2=O)cc1 | 66.1
O=C1NN(c2ccccc2)C(=O)/C1=C/c1ccc(-c2ccccc2Cl)o1 | -13.5
Cc1ccc(N2C(=O)c3ccc(C(=O)O)cc3C2=O)nc1 | -10.6
Cc1ccc(-c2nc3ccccc3o2)cc1NC(=O)COc1ccccc1[N+](=O)[O-] | -7.1
CCOc1ccccc1/C=N/Nc1nnc(-c2ccccc2)c(=O)[nH]1 | -10.7
CCCOc1cccc(C(=O)Nc2ccc(I)cc2Cl)c1 | 10.7
Cc1ccc(C(=O)Nc2ccc(NC(=O)c3ccco3)cc2)cc1C | -0.4
CCC(=O)NC(Nc1ccc(OC)cc1)(C(F)(F)F)C(F)(F)F | -2.7
CCOC(=O)C1=C(C)N=c2s/c(=C\c3ccc(N(CC)CC)o3)c(=O)n2C1c1ccc(OC)c(OC)c1 (stereo not given) | -25
COC(=O)c1ccccc1NC(=O)CSc1nc2ccc(N3C(=O)c4ccccc4C3=O)cc2s1 | 3.2

Compound | displacement [%]
Cc1ccc(CNS(=O)(=O)c2ccccc2[N+](=O)[O-])cc1 | 5.2
O=C(Nc1ccc2oc(-c3ccccc3)nc2c1)c1ccc(-c2ccc([N+](=O)[O-])cc2)o1 | 22.1
CCCCCOC(=O)C1=C(C)NC(=O)NC1c1ccc(Br)cc1 (stereo not given) | 8.5
Cc1ccc(C(=O)c2cccc(NC(=O)CC(C)C)c2)cc1C | 12.1
CCOC(=O)CSc1nnc2c3ccccc3n(CC)c2n1 | -10.4
CCOC(=O)c1c(-c2ccccc2)oc2ccc(OC(=O)c3ccc(OC)c(OC)c3)cc12 | 8.8
CN(C1CCS(=O)(=O)C1)S(=O)C12CC3CC(CC(C3)C1)C2 (stereo not given) | -4.8
O=c1/c(=C\c2ccc(OCc3ccc([N+](=O)[O-])cc3)cc2)sc2nc3ccccc3n12 | 4.5
COc1ccc(OC)c(/C=C2/SC(=O)N(CNc3ccc(Br)cc3C)C2=O)c1 | 90.9
COc1ccc(C2CC(C(F)(F)F)n3ncc(C(=O)NC(C)(C)C)c3N2)cc1 (stereo not given) | 3.6
CC(=O)C1=C(O)C(=O)N(c2nc3ccccc3s2)C1c1ccccc1F (stereo not given) | -8.5
CSc1nc2sc3c(c2c(=O)[nH]1)CCN(Cc1ccccc1)C3 | 81
COC(=O)c1sccc1NC(=O)c1cc(-c2ccc(OC)cc2OC)nc2ccccc12 | 16.4
CC1=C(C(=O)Nc2ccc(Cl)cc2)C(c2ccc([N+](=O)[O-])cc2)NC(=S)N1 (stereo not given) | 4.6
COc1ccc(-n2c(=O)c3c4c(sc3n3c(SCCC(C)C)nnc23)CCCC4)cc1 | 89.8
CCOC(=O)C1=C(C)N=c2s/c(=C/c3ccc(F)cc3)c(=O)n2C1c1cccc([N+](=O)[O-])c1 (stereo not given) | 7.1
NC(=O)c1ccc(NC(=O)COc2ccccc2Cl)cc1 | -2
O=C(Nc1cc(Br)cc2cccnc12)c1ccc(Cl)cc1 | -7.2
CCOC(=O)c1c(NC(=O)Cc2ccc(Cl)cc2)sc(C(=O)Nc2ccc(OC)cc2OC)c1C | 18.5
O=C(O)c1cccc(N(CCO)CCO)c1 | 6
COc1ccc(/C(O)=C/c2nc3ccccc3[nH]c2=O)cc1 | 6.8
COc1ccc(-c2nc(=S)c3c(n2Cc2ccccc2)CCCC3)cc1 | 10.1
C=CCSc1nc2ccccc2n1C(=O)C1C(C=C(Cl)Cl)C1(C)C (stereo not given) | 7.1

Compound | displacement [%]
COc1ccc(C2CC(=O)C3=C(C2)Nc2ccccc2NC3c2cccc3ccccc23)cc1OC (stereo not given) | 1.8
COc1ccc(C(CC(=O)c2ccc(C)cc2)Nc2ccc(I)cc2)cc1OC (stereo not given) | -7
Cc1ccc2nc(-c3ccc(NC(=O)c4ccc(S(=O)(=O)N5CCCC5)cc4)cc3)sc2c1 | -1.5
COc1ccc(C=C2C(=O)N(C)C(=O)N(C)C2=O)cc1O | -7.9
Fc1ccc(-c2nnn(Cc3c(F)cccc3Cl)n2)cc1 | -6.4
COC(=O)c1ccc(NC(=O)CC2Sc3ccccc3NC2=O)cc1 (stereo not given) | 3.1
COC(=O)c1cc(-c2ccc(C)cc2)nc2ccccc12 | 2.1
COc1cccc(OCCn2cc(/C=C3/SC(=S)NC3=O)c3ccccc32)c1 | -15.1
COc1ccc(Cl)cc1N=CC1=C(O)CC(C)(C)CC1=O | 3.1
Cc1cccc(OCC(=O)Nc2ccccc2Cl)c1C | -1.5
CCOC(=O)c1c(NC(=O)c2cccc(Cl)c2)sc(C(=O)Nc2cccc(C(F)(F)F)c2)c1C | -3.3
CC(=O)Oc1ccc(/C=c2\sc3nc4ccccc4n3c2=O)cc1 | 28
COc1ccc(N(CC(=O)NCCc2ccccc2)S(C)(=O)=O)c(OC)c1 | 3.4
Cc1ccc(N2C(=O)C(Cl)=C(Nc3ccccc3F)C2=O)c(C)c1 | 71.5
Cc1ccc(CNC(=O)C(=O)NC(C)C)cc1 | 4.4
CC(C)(C)c1cc(C(=O)N/N=C/C=C/c2ccccc2)n[nH]1 | -9.5
Cn1c(CNc2ccc(O)cc2)nc2ccccc21 | 76.7
COc1ccc(C(=O)Nc2ccc(N(C)C)cc2)cc1 | 6
O=C(COc1ccc(Cl)cc1)Nc1ccc2c(c1)Cc1ccccc1-2 | 5.4
CCOC(=O)C1=C(c2ccccc2)N=c2s/c(=C\c3cccc(O)c3)c(=O)n2C1c1cccc(OC)c1OC (stereo not given) | 7.6
CC(=O)SCCC(=O)N1CCn2c3c(c4cc(C)ccc42)CCCC31 (stereo not given) | 14.3
C/C(=N\Nc1nc(C)cc(-c2ccccc2)n1)c1cccc(N)c1 | -15.5
O=C(Oc1ccccc1C(=S)N1CCOCC1)c1cccc([N+](=O)[O-])c1 | 10.7

Compound | displacement [%]
CCCC1=NN2C(=N)/C(=C/c3ccc(-c4ccc([N+](=O)[O-])cc4Br)o3)C(=O)N=C2S1 | 129
COc1ccc2c(c1)C1C=CCC1C(c1ccc([N+](=O)[O-])cc1)N2 (stereo not given) | -0.8
COc1cc2c(cc1NS(=O)(=O)c1ccc([N+](=O)[O-])cc1)oc1ccccc12 | -2.9
O=C(O)CCCN1C(=O)/C(=C\c2cccc(O)c2)SC1=S | 0.6
CCOc1ccc(/C=C2/SC(NC(C)=O)=NC2=O)cc1 | 132
COC(=O)c1cc(-c2ccc(Br)cc2)nc2ccccc12 | 0
N#C/C(=C\c1ccc(I)o1)c1ccccc1 | -34
CCOC(=O)C1=C(C)N=c2s/c(=C\c3ccc(C)o3)c(=O)n2C1c1ccc(SC)cc1 (stereo not given) | 65.3
CCOC(=O)c1c(NC(=O)COc2cc(Cl)ccc2Cl)sc(C)c1C | -8
COc1ccccc1C(=O)Nc1ccc2oc(-c3cccc(C)c3)nc2c1 | 1.6
CCOC(=O)c1c(-c2ccccc2)oc2ccc(OC(=O)C(C)(C)C)cc12 | 10.8
COc1cc(C)nc(Nc2nc(C)c3cc(C)ccc3n2)n1 | 107
NC1=NC(=O)/C(=C\c2ccc(-c3ccc([N+](=O)[O-])cc3)o2)S1 | 3.2
CCc1cc(C)cc(OCCn2cc(/C=C3/SC(=S)N(C)C3=O)c3ccccc32)c1 | 123
CC(C)c1nnc(NC(=O)Nc2ccc(Cl)c(Cl)c2)s1 | 98.2
COc1ccc(Cl)cc1NS(=O)(=O)c1cccc([N+](=O)[O-])c1 | 72.8
CSc1ccc(S(=O)(=O)NCc2ccccc2C)cc1 | 16.3
Nc1nnc(CCC(=O)c2ccccc2)s1 | 3.5
O=C1NC(=Nc2cccc(O)c2)S/C1=C\c1ccc(F)cc1 | 75.8
Cc1ccc(-c2ccc(C(=O)Nc3cccnc3)o2)cc1Cl | 5.6
COC(=O)C1=C(C)N(c2cc(C)cc(C)c2)/C(=C\c2sccc2C)C1=O | 27
CCOc1cc(C2C(C(=O)OC)=C(C)NC(C)=C2C(=O)OC)ccc1O | 0.1
COC(=O)C(NS(=O)(=O)c1ccccc1)C(C)C (stereo not given) | -12
